Source: PubChem (Broad Institute)
Casp6 inh = inhibitors of human caspase-6; P55212; purified caspase-6, Z-VEID-R110 cleavage fluorescence; inhibition, % at 12.5 µM; hit rate 0.53% among 350,000;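 active = mean inhibition across replicates at least about 35%, with every replicate also reaching that limit, limit read from the data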;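 also: 0% = median of neutral control wells and 100% = no fluorescence left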
FGF22 binding-1 = binders of recombinant human FGF22 by thermal shift; Q9HCT0; SYPRO orange fluorescence; percent of sucrose octasulfate shift, DMSO zero; activity (Tm shift, normalised), % at 9.99 µM; hit rate 1.5% among 340,000;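 active = mean Tm shift, scaled 0 neutral to 100 positive control, at about 1.3% or above, every replicate too, limit read from the data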
SIRT5 inh = blocks human SIRT5 desuccinylation of peptide | hit rate 1.1% among 330,000 | Purified SirT5, succinyl-peptide AMC, trypsin-coupled fluorescence | Q9NXA8 | inhibition, % at 15 µM; in the data active = inhibition above about 15%
ERAP1 HTS inh = inhibitors of human ERAP1 aminopeptidase; recombinant ERAP1, Leu-AMC fluorescence, 60 min; Q9NZ08; hit rate 0.15% among 340,000; inhibition, % at 10.7 µM;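 active = mean replicate inhibition of at least 30%, or all replicates individually reaching that 30% level; inactive = mean below 30% and not every replicate reaching it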;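 also: 0% = neutral control wells and 100% = L-leucinethiol positive control wells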
Target sequence (Q9NZ08 whole entry, looked up): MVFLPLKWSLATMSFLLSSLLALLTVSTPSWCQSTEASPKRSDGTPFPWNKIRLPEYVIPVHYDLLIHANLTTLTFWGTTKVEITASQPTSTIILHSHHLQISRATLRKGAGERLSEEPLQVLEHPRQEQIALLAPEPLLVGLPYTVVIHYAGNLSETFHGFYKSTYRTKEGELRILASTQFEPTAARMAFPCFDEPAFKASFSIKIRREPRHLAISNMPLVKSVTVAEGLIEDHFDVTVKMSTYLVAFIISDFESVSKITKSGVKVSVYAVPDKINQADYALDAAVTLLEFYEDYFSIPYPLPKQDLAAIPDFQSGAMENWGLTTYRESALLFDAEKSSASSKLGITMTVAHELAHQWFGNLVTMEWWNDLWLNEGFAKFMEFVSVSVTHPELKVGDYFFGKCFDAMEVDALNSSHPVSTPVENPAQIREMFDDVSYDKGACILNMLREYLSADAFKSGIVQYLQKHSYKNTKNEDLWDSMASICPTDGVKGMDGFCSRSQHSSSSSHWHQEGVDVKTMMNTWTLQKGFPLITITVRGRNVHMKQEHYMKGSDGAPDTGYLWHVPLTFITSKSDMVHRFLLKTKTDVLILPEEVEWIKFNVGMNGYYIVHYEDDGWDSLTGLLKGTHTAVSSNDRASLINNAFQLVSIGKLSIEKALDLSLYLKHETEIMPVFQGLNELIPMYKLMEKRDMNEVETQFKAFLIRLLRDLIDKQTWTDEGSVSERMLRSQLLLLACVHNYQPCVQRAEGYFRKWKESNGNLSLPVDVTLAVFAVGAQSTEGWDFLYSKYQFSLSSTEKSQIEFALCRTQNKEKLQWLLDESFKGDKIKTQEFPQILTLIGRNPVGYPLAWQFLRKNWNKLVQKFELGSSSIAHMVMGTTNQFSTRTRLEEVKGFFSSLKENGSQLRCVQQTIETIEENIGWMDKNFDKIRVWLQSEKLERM
FGF22 binding-2 = FGF22 (human) binding in thermal shift; recombinant FGF22 thermal shift, SYPRO orange fluorescence; hit rate 2% among 1,000; AID 720646; shares compounds with FGF22 binding-1; thermal shift activity, °C (ΔTm) at 38 µM;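 active = fitted rise in melting shift crosses a set limit at or below the top valid dose tested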
TSA no protein = compound-only SYPRO artifact for FGF22 binders. hit rate 2% among 1,000. shares compounds with FGF22 binding-1. compound-only SYPRO orange thermal shift counter-screen, no protein. AID 743019. AC50, µM (titrated, usually from 38 µM);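 active = rising signal whose fitted curve reaches the 0.54 level within the top valid dose, showing a melting point, actives reach about 13 µM in these data; inactive = the rest, including activity in the opposite direction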; also: value is where the raw curve crosses a fixed level and not half-maximal
The depositor's hits bear a star; i = inactive; nt = no result given; ! = not confirmed by another sample; [ ] = another dose, or the depositor's remark. The list is not random: actives were taken first. Their share in the collection is about 3.1%.

SMILES | Casp6 inh | FGF22 binding-1 | SIRT5 inh | ERAP1 HTS inh | FGF22 binding-2 | TSA no protein
O=C(O/N=C1\CCCc2ccccc21)C1CC1 | 1 | 2.7* | -4 | -5 | 0.067 | i
CCC1CCCCN1C(=O)CCNC(=O)Cn1cnc2ccccc2c1=O (stereo not given) | 6 | 1.4* | 2 | 2 | -0.036 | i
C[C@@H]1CN([C@@H](C)CO)C(=O)c2c(c3ccccc3n2C)-c2ccccc2CO[C@@H]1CN(C)Cc1ccncc1 | 1 | 0 | -4 | 0 | nt | nt
CC(=O)Nc1cccc(C(=O)N2CCC(n3nccc3NC(=O)CC(C)C)CC2)c1 | 0 | 1.5* | 3 | -6 | 0.01 | i
C[C@@H]1CN([C@H](C)CO)C(=O)c2cccc(NC(=O)Nc3ccc4c(c3)OCO4)c2O[C@@H]1CN(C)C | 0 | 0 | -4 | -3 | nt | nt
NC(=O)CSc1nccn1Cc1ccc2c(c1)OCO2 | 6 | 0 | -2 | 1 | nt | nt
COc1ccc(NC(=O)Nc2ccc3c(c2)C(=O)N([C@H](C)CO)C[C@H](C)[C@@H](CN(C)C(=O)C2CCCCC2)OCCCC[C@@H](C)O3)cc1 | -3 | 0 | 0 | 1 | nt | nt
COCC(=O)N1CC2(C1)[C@H](c1ccc(-c3cccc(C)c3)cc1)[C@H](CO)N2C(=O)C1CC1 | 1 | 1.5* | 1 | 1 | 0.062[42 µM] | i
C[C@@H]1CN([C@H](C)CO)C(=O)CCCn2nncc2CO[C@H]1CN(C)S(=O)(=O)c1ccc(F)cc1 | 1 | 1.2*! | 2 | 1 | 0 | i
CCCN1C[C@H](C)[C@@H](OC)CN(C)C(=O)c2cc(NC(=O)c3ccccc3)ccc2OC[C@@H]1C | -1 | nt | 9 | 1 | nt | nt
Cc1cc(C(=O)Nc2cccc3c2O[C@H](CN(C)S(=O)(=O)c2c(C)noc2C)[C@H](C)CN([C@H](C)CO)C3=O)n(C)n1 | -1 | 0 | 4 | -1 | nt | nt
Cc1ccc(C)c(N2CCN(C(=O)C34CC5CC(C3)CC(n3nnc(C)n3)(C5)C4)CC2)c1 | 4 | 16* | -2 | 2 | 0.038 | i
CCCSc1ncnc2[nH]ncc12 | -3 | 46* | -2 | 3 | 0.1 | i
CC(=O)Nc1ccc(S(=O)(=O)Nc2nc3ccccc3nc2Nc2cccc(S(N)(=O)=O)c2)cc1 | 8 | 2.0* | 2 | 7 | 0.011 | i
CC(C)N(Cc1ccccc1)C(=O)COC(=O)C1CCN(c2ccc(C(F)(F)F)cn2)CC1 | 1 | 1.5* | 3 | 4 | -0.009 | i
C[C@H](O)C#Cc1cnc2c(c1)C(=O)N([C@@H](C)CO)C[C@@H](C)[C@H](CN(C)Cc1ccccn1)O2 | -1 | 0 | 2 | 0 | nt | nt
COC(=O)c1cc(-c2ccc(Cl)cc2)n[nH]1 | -1 | 0 | nt | 1 | nt | nt
COc1ccc(CCNC(=O)[C@@]2(Cc3ccccc3I)c3ccccc3C(=O)N(Cc3ccccc3OC)[C@H]2c2ccc(CO)cc2)cc1 | -2 | 0 | 6 | 0 | nt | nt
O=C(NCCc1ccc2c(c1)OCCO2)c1cccc(F)c1 | 0 | 1.6* | 2 | 8 | -0.047 | i
COc1ccccc1NC(=O)Nc1cccc(NC(C)=O)c1 | 5 | 3.1* | 0 | 6 | 0.016 | i
Cc1ccccc1-c1ccccc1[C@H]1[C@@H](CO)N(C(=O)c2ccccc2)[C@H]1C#N | 2 | 1.7* | 0 | -1 | 0.13[42 µM] | i
COc1ccc(S(=O)(=O)Nc2ccc3c(c2)C(=O)N([C@H](C)CO)C[C@H](C)[C@H](CN(C)CC2CC2)OCCCC[C@H](C)O3)cc1 | -5 | 1.4* | -2 | -10 | 0.018 | i
Cc1cc(C)cc(N(CC(=O)NC2CCC(C)CC2)S(=O)(=O)c2c(C)noc2C)c1 (stereo not given) | -1 | 1.4* | nt | nt | -0.055 | i
O=C(CNS(=O)(=O)c1ccccc1)OCC(=O)c1c[nH]c2ccccc12 | 2 | 2.1* | 1 | 0 | 0.1 | i
CS(=O)(=O)N(CCc1ccccc1)CC(=O)N1CCCCCC1 | 0 | 1 | -3 | -4 | nt | nt
SMILES | Casp6 inh | FGF22 binding-1 | SIRT5 inh | ERAP1 HTS inh | FGF22 binding-2 | TSA no protein
CC(C)C#Cc1ccc([C@H]2[C@H](CO)N3C(=O)CN(C(=O)C4CCCCC4)C[C@@H]23)cc1 | -1 | 1.6* | -2 | -1 | 0.47 | i
C[C@H](NC(=O)C[C@@H]1CC[C@@H]2[C@H](COC[C@@H](O)CN2C(=O)Nc2cccc(Cl)c2)O1)c1ccccc1 | nt | 1.5* | nt | nt | -0.005 | i
O=C(Oc1ccccc1)N1CCOCC1 | -2 | 0 | -2 | 4 | nt | nt
C[C@H](CO)N1C[C@H](C)[C@H](CN(C)C(=O)c2ccncc2)Oc2ncc(C#CC3CCCC3)cc2C1=O | -1 | 0 | -2 | 1 | nt | nt
CN(CC(=O)Nc1ccccc1Cl)C(=O)COC(=O)c1cccs1 | 0 | 0 | 3 | 5 | nt | nt
CO[C@H]1CN(C)C(=O)c2cc(NS(=O)(=O)c3cccc(F)c3)ccc2OC[C@H](C)NC[C@H]1C | nt | 0 | 14 | nt | nt | nt
Cc1cccc(OCC(=O)N/N=C/c2ccc3c(c2)OCO3)c1 | -2 | 0 | 1 | 1 | nt | nt
O=C(CCc1c[nH]c2ccccc12)Nc1ccc(Nc2cccnc2)cc1 | -3 | 2.0* | -2 | 3 | -0.069 | i
CC1=C(C(=O)OCC2CCCO2)C(c2coc3ccc(Cl)cc3c2=O)C2=C(CCCC2=O)N1 (stereo not given) | 2 | 0 | -3 | 1 | nt | nt
COc1ccc(NC(=O)N(C)C[C@@H]2Oc3ccc(NS(=O)(=O)c4ccc(OC)cc4)cc3CC(=O)N([C@H](C)CO)C[C@@H]2C)cc1 | 1 | 7.6* | 1 | 3 | -0.035 | i
CN(C)C(=O)c1ccc(-c2ccccc2[C@@H]2[C@@H](C#N)N(C(=O)C3CCC3)[C@H]2CO)cc1 | -1 | 0 | 1 | -2 | nt | nt
COCC(=O)N1[C@H](C#N)[C@H](c2ccccc2-c2ccccc2)[C@H]1CO | 0 | 0 | 2 | 4 | nt | nt
O=C(C(=O)N1CCC(CNS(=O)(=O)Cc2ccccc2)CC1)c1cccs1 | -1 | 27* | nt | 1 | 0.071 | i
C/C=C/c1cnc2c(c1)C(=O)N([C@H](C)CO)C[C@@H](C)[C@@H](CN(C)C(=O)Cc1ccccc1)O2 | -1 | 0 | 2 | 0 | nt | nt
CCCCCCOC(=O)c1ccc(N)cc1 | -1 | 0 | -3 | -1 | nt | nt
CC(C)NC(=O)N[C@@H]1C=C[C@@H](CC(=O)O)O[C@@H]1CO | 1 | 0 | 0 | 1 | nt | nt
O=C(Cc1cccnc1)N[C@@H]1CC[C@@H](CCn2cc(-c3ccccc3F)nn2)O[C@@H]1CO | 2 | 1.3* | -1 | 2 | -0.12 | i
Cc1cccc(S(=O)(=O)N2CCCCN3[C@H](CO)[C@@H](c4ccc(C#C[C@H](C)O)cc4)[C@@H]3C2)c1 | 3 | 0 | 15 | 1 | nt | nt
